Molecules are shown by their SMILES. The source made the active and inactive calls.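 How the source made its calls: active means inhibition above 20% together with a positive visual image hit; inconclusive means visual image hit but inhibition not above 20%; inactive means no visual image hit.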

This experiment in a line: inhibitors of TNFa-induced NFkB p65 translocation, primary screen, imaging, HUVEC, MLSMR starter and 10KST1 sets (AID 438).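 Further: compound added about 3h40 before a 20 min TNFalpha stimulation.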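 On inhibition: signal is the nuclear over cytoplasmic p65 intensity ratio per well.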 Particulars: HUVEC TNFa-induced p65 nuclear translocation; cell count: measured here: nuclei count (cytotoxicity indicator), at 2.08 µM; inhibition: at 2 µM, stronger effect = higher value, 0% TNFa-plus-vehicle, 100% no-TNFa wells.
As to `CCCn1c2c(c(O)c(C(=O)Nc3ccc(C)cn3)c1=O)CCCC2`, the inhibition is 9.8% (inactive) and the cell count was found to be 483.

As for `CCCC1(C(=O)OCC)NC(c2ccc(N(C)C)cc2)C2C(=O)N(c3ccccc3)C(=O)C21` (stereo not given), the cell count stood at 468 and the inhibition is -0.5% (inactive).

With `COc1cc(C2C(C(=O)c3ccc(C)o3)=C(O)C(=O)N2c2cc(C)on2)cc(Br)c1O` (stereo not given), the inhibition was -16.4% (inactive) and the cell count turned out to be 724.

Consider `CCCCc1cc(=O)oc2c(CN3CCCC3)c(O)c(Cl)cc12`, for which the inhibition is -12.6% (inactive) and the cell count amounted to 531.

On to `Cc1ccccc1-c1nc(CN2CCC(C(=O)NCc3cccnc3)CC2)c(C)o1`, for which the inhibition is -2.3% (inactive) and the cell count was determined as 349.

Turning to `O=C(Nc1ccc(Cc2ccncc2)cc1)C1CC1`, the inhibition was 2.9% (inactive) and the cell count worked out at 447.

`Nc1cc(C(=O)O)ccc1Nc1ccc(F)c(F)c1`: the cell count is 693 and the inhibition was -22.9% (inactive).

Regarding `CSc1nc2c(ccc3ccccc32)o1`, the inhibition was 4.2% (inactive) and the cell count stood at 572.

For the compound `CCCCSc1nc2c(cnn2-c2ccc(Cl)cc2)c(=O)[nH]1`, the cell count was 233 and the inhibition was -0.3% (inactive).

Turning to `CC(NO)C(C)(C)NO` (stereo not given), the inhibition was 4.4% (inactive) and the cell count turned out to be 331.

With `CCCCOc1ccc(C(=O)Nc2ccc(N3CCN(C(=O)C(C)C)CC3)cc2)cc1`, the inhibition is -3.3% (inactive) and the cell count is 825.

For the compound `O=c1[nH]c2ccccc2nc1NCCN1CCOCC1`, the cell count was 404 and the inhibition was -26.6% (inactive).

`CCOC(=O)c1ccccc1NC(=O)COC(=O)C1=COCCO1`: the cell count is 595 and the inhibition is -3.1% (inactive).

As to `COCCCNC(=O)C(Cc1ccccc1)NS(=O)(=O)c1ccc2c(c1)c(=O)n(C)c(=O)n2C` (stereo not given), the inhibition was -2.5% (inactive) and the cell count came to 561.

As for `Cc1nc2cc(CO)ccc2n1C`, the inhibition was 4.7% (inactive) and the cell count worked out at 425.

With `NCC(O)COc1ccc2c(c1)OCO2` (stereo not given), the cell count came out at 378 and the inhibition was -7% (inactive).

Consider `Nc1nc2sc3c(c2c(=O)s1)CCCC3`, for which the inhibition is 0.2% (inactive) and the cell count worked out at 194.

In the case of `COc1cccc(OC)c1C(=O)N1CCN(S(=O)(=O)c2ccccc2)CC1`, the inhibition was 1.4% (inactive) and the cell count turned out to be 437.

In the case of `COc1ccc(C(NC(=O)c2ccco2)c2ccc(OC)c(OC)c2)cc1` (stereo not given), the inhibition is 27.4% (active) and the cell count was 373.

On to `O=C(O)C1CC(=O)N(c2ccc(OCc3ccccc3Cl)cc2)C1` (stereo not given), for which the inhibition was -2.2% (inactive) and the cell count was 339.

Turning to `O=C(CCSc1nnc(-c2ccncc2)o1)Nc1ccccc1`, the inhibition was -3.9% (inactive) and the cell count was determined as 680.

`CCNS(=O)(=O)c1c(C)cc(N2CCCC2=O)cc1C`: the cell count was found to be 498 and the inhibition was -8% (inactive).

Turning to `CN(C)C(CNc1nnnn1-c1ccccc1)c1ccco1` (stereo not given), the inhibition was -7.3% (inactive) and the cell count came out at 632.

With `Cn1c(-c2ccccc2)c(CCO)c2ccccc21`, the inhibition was 13.7% (inactive) and the cell count turned out to be 578.

`CCOC(=O)C1C(=O)NC(SCC(=O)Nc2nccs2)=C(C#N)C1c1ccccc1OCC` (stereo not given): the inhibition was -27.7% (inactive) and the cell count stood at 605.

Regarding `c1ccc2nc(-c3nc4ccccc4[nH]3)ccc2c1`, the inhibition is 9.8% (inactive) and the cell count was determined as 574.

In the case of `COc1cc(-c2nc(S(=O)(=O)c3ccccc3)c(N3CCOCC3)o2)cc(OC)c1OC`, the inhibition is 6% (inactive) and the cell count stood at 439.

For the compound `O=C(N1CCN(Cc2ccccc2)CC1)C12CC3CC(CC(C3)C1)C2`, the inhibition was -4.3% (inactive) and the cell count was determined as 530.

In the case of `CC(=O)c1c(NCCc2ccccc2)cc(C)oc1=O`, the inhibition was 8.2% (inactive) and the cell count is 577.

Take `O=C(NCCCN1CCN(CCCNC(=O)c2ccc(F)cc2)CC1)c1ccc(F)cc1`: the cell count amounted to 364 and the inhibition was -1.1% (inactive).

Consider `C=CCn1c(SCc2cc(=O)n3ccsc3n2)nnc1C1CCCCC1`, for which the inhibition was 3.8% (inactive) and the cell count came to 439.

On to `Oc1c(Cl)cc(Cl)c2c1NCCC2`, for which the inhibition was 0.4% (inactive) and the cell count was 313.

On to `CN(C)S(=O)(=O)c1ccc2c(c1)C(CC(=O)O)OC2=O` (stereo not given), for which the inhibition was 2.3% (inactive) and the cell count stood at 616.

In the case of `COc1cc(OC)cc(-n2nnnc2SCC(=O)N2CCCC2)c1`, the cell count came out at 740 and the inhibition was -7.3% (inactive).

As for `CCC(=O)N1CCc2cc(Br)cc(S(=O)(=O)C3(C(=O)OC)CC3)c21`, the cell count was determined as 469 and the inhibition is 2.5% (inactive).

Turning to `COC(=O)C(C)Sc1nc2c(c(=O)n(C)c(=O)n2C)n1Cc1cccc(C)c1` (stereo not given), the inhibition is 3.8% (inactive) and the cell count was determined as 474.

Turning to `Cn1c(SCc2ccc3c(c2)OCO3)nnc1-c1ccccc1`, the inhibition is 9.8% (inactive) and the cell count is 344.

`Cc1nn(-c2ccc(F)cc2)c(C)c1NS(=O)(=O)c1ccc(Cl)cc1`: the inhibition was 4.2% (inactive) and the cell count came out at 307.

For `CC1(C)OC(=O)C(=CNc2ccccc2)C(=O)O1`, the inhibition was 9.4% (inactive) and the cell count was 548.

In the case of `CCCCCn1c(CN(C)Cc2ccccc2)nc2c1c(=O)n(C)c(=O)n2C`, the inhibition is -12.2% (inactive) and the cell count was found to be 529.

For the origin of these results see PubChem BioAssay.
